Test [1] in a line: yeast TOR pathway RPL19A-GFP modulators, primary screen, cell-based, S. cerevisiae, multiplex flow cytometry (AID 1862; in the data active = percent of DMSO control GFP below about 86%;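 also: lower values mimic rapamycin by blocking the RPL19A rise seen in DMSO cells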). The following applies: S. cerevisiae RPL19A-GFP strain, flow cytometry fluorescence, 3 h; at 10 µM; stronger effect = lower value. Background: Flow cytometry measures light scatter and fluorescence of single cells or particles in a stream.
Test [2] in a line: modulators of MEP2-GFP levels in yeast, primary screen, S. cerevisiae, multiplex flow cytometry (AID 1867;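 active = GFP response, as percent of the DMSO control, above the screen-wide mean plus 3 SD, about 139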;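 also: median GFP channel fluorescence of barcode-gated MEP2-GFP cells measured by flow cytometry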). Conditions: S. cerevisiae MEP2-GFP strain, 3 h, at 10 µM, stronger effect = higher value, 100% means same as DMSO wells.
A short description of test [3]: modulators of CIT2-GFP expression in yeast, primary screen, S. cerevisiae, GFP fusion, multiplex flow cytometry (AID 1870;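 active = percent response above a set limit, the screen-wide mean plus 3 SD, cut at about 130% in these data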;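 also: barcoded CIT2-GFP strain pooled with four other GFP strains with rapamycin as positive control; median GFP fluorescence per well over plate mean of DMSO wells so 100% = DMSO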). The following applies: 3 h, at 10 µM, stronger effect = higher value.
Test [4] is described as follows: modulators of LAP4-GFP expression in yeast, primary screen, S. cerevisiae, multiplex flow cytometry (AID 1873;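 active = GFP signal, as percent of the solvent control, above the screen mean plus 3 SD, about 149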). The following applies: 3 h, at 10 µM, stronger effect = higher value.
The nature of test [5]: modulators of AGP1-GFP expression in yeast TOR pathway, primary screen, cell-based, multiplex flow cytometry, S. cerevisiae (AID 1887;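 active = GFP signal above the screen-wide mean plus 3 SD, that is over about 124.5% of the solvent control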;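 also: AGP1-GFP fusion strain of S. cerevisiae within a five-strain barcoded multiplex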). Conditions: 3 h, at 10 µM, stronger effect = higher value.
Test [6] is described as follows: inhibitors of CD8+ T cell-vesicle binding, pilot screen, LFA-1/ICAM-1 modulator project, MLPCN validation set, flow cytometry (AID 2523).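 As to vesicle binding response: mean PE anti-B7-1 fluorescence of CD8+ cells relative to row control; 100% = QL9-loaded vesicles with DMSO vehicle in the same plate row.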 The following applies: 2C mouse CD8+ T cells, at 7 µM, stronger effect = lower value; double positive events: measured here: CD8+/vesicle+ event percentage.
The target in test [7] is Integrin beta-1 (Homo sapiens) + Integrin alpha-4 (Homo sapiens) (UniProt P13612+P05556). Description: inhibition of HUTS-21 binding to VLA-4, pilot screen, VLA-4 allosteric modulator project, U937 cells, HUTS-21 mAb, flow cytometry, validation set (AID 2674;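 active = inhibition above 50%, about 3 SD of the validation set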;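 also: antibody binding induced by the VLA-4 ligand LDV present at three times its Kd; 0% = LDV ligand with antibody and no compound and 100% = antibody without LDV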). Conditions: HUTS-21 LIBS mAb binding, at 6.7 µM, stronger effect = higher value, binding induced by LDV ligand.
The nature of test [8]: superoxide lowering in aged yeast cells, pilot screen, validation compound set (AID 2706;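 active = superoxide response below 65% of plate, a cut near 3 SD across the whole screen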;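 also: yeast exposed to compound for one week at 30 degrees C before staining; 100% = mean of all compound wells on the same plate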). Conditions: S. cerevisiae aging, superoxide DHE fluorescence; at 10 µM; stronger effect = lower value.
Test [9] concerns the target Beta-adrenergic receptor kinase 1 (Homo sapiens) (UniProt P25098). Kind of test: GRK2 binders displacing RNA aptamer, biochemical, validation, human GRK2, bead flow cytometry (AID 488806;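 active = aptamer binding inhibition above 30%, about 3 SD of noise from non-fluorescent compounds; inactive = inhibition at or below 30%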). The following applies: bead-bound GRK2, FAM-aptamer displacement, at 10 µM, stronger effect = higher value.
Test [10] has as its target Beta-2 adrenergic receptor (Homo sapiens) (UniProt P07550). Kind of test: beta2AR agonists driving receptor internalization, pilot screen, cell-based, FAP fluorogen, flow cytometry, validation set (AID 504459;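 active = percent response above 42, roughly 3 SD of non-fluorescent test compounds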;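 also: agonist-driven loss of surface beta2AR via internalization measured by FAP dye flow cytometry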). The following applies: Am2.2-beta2AR cells, FAP surface receptor flow cytometry; at 10 µM; stronger effect = higher value.
Test [11] concerns the target AP-2 complex subunit beta (Homo sapiens) (UniProt P63010). Description: inhibitors of arrestin peptide binding to AP2, pilot screen, biochemical, validation set, GST-AP2 beads, flow cytometry (AID 504541;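 active = inhibition above 54%, about 3 SD of non-fluorescent compounds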;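 also: AP2 carries R879A mutation and is captured from E. coli lysate; bead-bound FITC arrestin peptide fluorescence measuring arrestin peptide binding to AP2; 0% = DMSO wells and 100% = excess unlabeled arrestin peptide control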). Conditions: FITC arrestin peptide, at 10 µM, stronger effect = higher value, AP2 beta2 appendage fragment, R879A mutant.
Test [12] can be described thus: yeast V-ATPase proton transport modulators, S. cerevisiae, pHLuorin, HTS validation (AID 504600; in the data active = response above about 15%;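 also: plate controls were DMSO for no effect and reference compound for full effect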). The following applies: S. cerevisiae pHLuorin cytosolic pH, at 10 µM, stronger effect = higher value.
Test [13] concerns anti-desmoglein-3 scFv antibody binding to human DSG3. Kind of test: inhibitors of anti-DSG3 scFv binding to DSG3, pilot screen, biochemical, validation compound set, bead-based, flow cytometry (AID 588368;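 active = binding below the plate cutoff, the plate median minus 3 SD, with a reading above zero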;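 also: signal is the median channel fluorescence of bead-bound GFP antibody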). The following applies: Protein G beads, DSG3-Fc, scFv-GFP binding, at 10 µM, stronger effect = lower value.
Test [14] in a line: inhibitors of fungal efflux pumps CDR1, CDR2, MDR1, pilot screen, validation compound set, multiplex, phenotypic (AID 588506;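 active = efflux inhibition above 0.42, the validation set average plus 4 SD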;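 also: Nile Red retained in cells so higher fluorescence means more efflux inhibition; 0 = negative control wells and 1 = enniatin B 25 µM full block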). Conditions: S. cerevisiae pump-expressing triplex, Nile Red efflux flow cytometry; at 10 µM; stronger effect = higher value; the pumps come from Candida albicans.
Test [15] addresses ATP-binding cassette sub-family B member 6 (Homo sapiens) (UniProt Q9NP58). Description: ABCB6 transporter inhibitors, pilot screen, K562-ABCB6 cells, flow cytometry, validation set (AID 588550;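 active = inhibition above the screen-wide mean plus 3 SD, about 51%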;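 also: 0% = DMSO wells and 100% = benzethonium chloride 70 µM positive control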). The following applies: K562-ABCB6 porphyrin accumulation, 1 h, at 10 µM, stronger effect = higher value.
Test [16] can be described thus: promoters of myeloid differentiation in arrested cells, primary screen, cell-based, GFP/MAC1 double positive, flow cytometry, validation set (AID 588685;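 active = differentiation response of at least 50%, scaled between solvent and reference control, from cells with both markers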;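 also: compound exposure lasts four days before antibody staining and flow analysis; 0% = DMSO wells and 100% = 5 µM fulvestrant positive control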). Conditions: ER-HoxA9 marrow cells, stronger effect = higher value, normalized: vehicle 0, fulvestrant 100.

Records with an inconclusive call do not appear. Calls of active or inactive are those of the source.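 The calls were made as follows, unless noted: active = response below a set limit, under 55% cells CD8-positive and vesicle-bound, and CD8 cells' 90th-percentile brightness under 279; inactive = the rest.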

The inhibition is the relative decrease from the control value, in per cent.

Chain of Integrin beta-1 (Homo sapiens) + Integrin alpha-4 (Homo sapiens) (P05556 whole entry, looked up): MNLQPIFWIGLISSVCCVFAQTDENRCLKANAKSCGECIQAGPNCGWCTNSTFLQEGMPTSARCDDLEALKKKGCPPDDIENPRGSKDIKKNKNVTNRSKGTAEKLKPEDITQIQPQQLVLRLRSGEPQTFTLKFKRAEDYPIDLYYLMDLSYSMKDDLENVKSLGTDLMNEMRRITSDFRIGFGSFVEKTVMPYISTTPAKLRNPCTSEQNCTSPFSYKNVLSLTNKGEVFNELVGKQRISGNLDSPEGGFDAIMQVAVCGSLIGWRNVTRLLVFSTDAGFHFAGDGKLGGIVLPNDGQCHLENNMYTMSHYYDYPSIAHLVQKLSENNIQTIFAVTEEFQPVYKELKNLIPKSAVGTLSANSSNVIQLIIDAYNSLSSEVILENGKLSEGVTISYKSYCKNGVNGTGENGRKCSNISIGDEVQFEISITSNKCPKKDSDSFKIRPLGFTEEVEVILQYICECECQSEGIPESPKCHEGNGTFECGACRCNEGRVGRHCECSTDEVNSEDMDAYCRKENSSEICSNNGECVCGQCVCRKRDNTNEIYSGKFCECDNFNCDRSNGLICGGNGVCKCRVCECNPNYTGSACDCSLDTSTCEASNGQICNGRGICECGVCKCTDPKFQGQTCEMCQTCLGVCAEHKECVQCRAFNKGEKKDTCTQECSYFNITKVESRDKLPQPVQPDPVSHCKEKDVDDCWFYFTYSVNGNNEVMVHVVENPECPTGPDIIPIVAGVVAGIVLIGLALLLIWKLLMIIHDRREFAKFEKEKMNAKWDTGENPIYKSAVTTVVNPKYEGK
Chain of Integrin beta-1 (Homo sapiens) + Integrin alpha-4 (Homo sapiens) (P13612 whole entry, looked up): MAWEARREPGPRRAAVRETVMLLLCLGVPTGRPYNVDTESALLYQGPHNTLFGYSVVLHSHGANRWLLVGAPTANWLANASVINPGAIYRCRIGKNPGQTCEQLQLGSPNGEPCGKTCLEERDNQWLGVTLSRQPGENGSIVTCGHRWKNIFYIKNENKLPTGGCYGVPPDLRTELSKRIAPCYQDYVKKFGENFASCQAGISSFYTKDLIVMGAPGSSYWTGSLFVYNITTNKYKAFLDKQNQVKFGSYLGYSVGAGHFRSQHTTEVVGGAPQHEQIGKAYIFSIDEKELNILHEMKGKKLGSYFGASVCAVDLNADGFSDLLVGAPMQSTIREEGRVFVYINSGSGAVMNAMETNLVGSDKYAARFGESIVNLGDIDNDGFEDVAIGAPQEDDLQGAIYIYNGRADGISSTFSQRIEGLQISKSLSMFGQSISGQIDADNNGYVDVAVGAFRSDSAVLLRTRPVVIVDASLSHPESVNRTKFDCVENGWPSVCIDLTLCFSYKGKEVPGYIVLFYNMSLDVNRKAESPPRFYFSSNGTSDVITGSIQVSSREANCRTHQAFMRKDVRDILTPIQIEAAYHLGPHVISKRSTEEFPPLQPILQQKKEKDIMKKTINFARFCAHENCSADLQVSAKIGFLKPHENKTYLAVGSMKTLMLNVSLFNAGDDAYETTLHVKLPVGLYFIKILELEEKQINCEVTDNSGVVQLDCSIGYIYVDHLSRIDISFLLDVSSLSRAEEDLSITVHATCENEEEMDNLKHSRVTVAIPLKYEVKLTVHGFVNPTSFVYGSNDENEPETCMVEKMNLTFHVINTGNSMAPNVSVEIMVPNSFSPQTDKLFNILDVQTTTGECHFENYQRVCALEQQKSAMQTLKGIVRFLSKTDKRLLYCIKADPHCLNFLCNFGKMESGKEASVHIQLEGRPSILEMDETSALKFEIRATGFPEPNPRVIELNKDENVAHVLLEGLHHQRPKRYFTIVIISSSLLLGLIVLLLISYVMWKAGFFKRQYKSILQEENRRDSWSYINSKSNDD
Chain of Beta-2 adrenergic receptor (Homo sapiens) (P07550 whole entry, looked up): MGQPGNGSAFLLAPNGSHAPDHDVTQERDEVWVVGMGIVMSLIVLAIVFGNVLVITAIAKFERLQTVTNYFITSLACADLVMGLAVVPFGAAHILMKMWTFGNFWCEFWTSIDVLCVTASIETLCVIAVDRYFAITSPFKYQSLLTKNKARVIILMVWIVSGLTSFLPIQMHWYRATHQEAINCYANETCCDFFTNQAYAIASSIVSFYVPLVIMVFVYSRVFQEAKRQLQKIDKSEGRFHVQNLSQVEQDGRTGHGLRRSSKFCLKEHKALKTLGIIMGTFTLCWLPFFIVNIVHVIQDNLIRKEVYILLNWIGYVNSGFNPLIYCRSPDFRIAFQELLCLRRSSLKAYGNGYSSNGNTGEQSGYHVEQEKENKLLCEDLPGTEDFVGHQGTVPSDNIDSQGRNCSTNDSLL
Chain of ATP-binding cassette sub-family B member 6 (Homo sapiens) (Q9NP58 whole entry, looked up): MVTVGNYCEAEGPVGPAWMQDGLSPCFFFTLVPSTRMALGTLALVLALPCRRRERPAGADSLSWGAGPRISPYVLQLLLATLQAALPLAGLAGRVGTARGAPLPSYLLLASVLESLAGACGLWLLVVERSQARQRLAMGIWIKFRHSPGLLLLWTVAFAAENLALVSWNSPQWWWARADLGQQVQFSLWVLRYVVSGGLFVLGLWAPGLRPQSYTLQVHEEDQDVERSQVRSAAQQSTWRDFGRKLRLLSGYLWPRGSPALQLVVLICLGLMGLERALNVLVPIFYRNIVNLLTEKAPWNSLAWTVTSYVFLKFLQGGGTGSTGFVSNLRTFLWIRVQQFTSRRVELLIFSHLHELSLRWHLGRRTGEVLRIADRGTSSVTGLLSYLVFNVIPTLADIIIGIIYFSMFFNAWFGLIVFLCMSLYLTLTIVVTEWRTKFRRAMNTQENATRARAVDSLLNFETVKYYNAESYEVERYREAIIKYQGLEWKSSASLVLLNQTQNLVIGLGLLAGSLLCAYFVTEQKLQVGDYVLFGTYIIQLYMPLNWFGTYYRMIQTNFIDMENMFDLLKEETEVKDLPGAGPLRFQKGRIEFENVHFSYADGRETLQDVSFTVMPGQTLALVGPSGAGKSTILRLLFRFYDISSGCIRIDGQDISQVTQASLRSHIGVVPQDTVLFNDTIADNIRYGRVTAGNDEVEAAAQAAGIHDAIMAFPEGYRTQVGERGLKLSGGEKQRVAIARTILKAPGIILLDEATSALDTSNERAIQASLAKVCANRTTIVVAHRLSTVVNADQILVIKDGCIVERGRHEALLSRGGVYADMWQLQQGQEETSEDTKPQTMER
Chain of Beta-adrenergic receptor kinase 1 (Homo sapiens) (P25098 whole entry, looked up): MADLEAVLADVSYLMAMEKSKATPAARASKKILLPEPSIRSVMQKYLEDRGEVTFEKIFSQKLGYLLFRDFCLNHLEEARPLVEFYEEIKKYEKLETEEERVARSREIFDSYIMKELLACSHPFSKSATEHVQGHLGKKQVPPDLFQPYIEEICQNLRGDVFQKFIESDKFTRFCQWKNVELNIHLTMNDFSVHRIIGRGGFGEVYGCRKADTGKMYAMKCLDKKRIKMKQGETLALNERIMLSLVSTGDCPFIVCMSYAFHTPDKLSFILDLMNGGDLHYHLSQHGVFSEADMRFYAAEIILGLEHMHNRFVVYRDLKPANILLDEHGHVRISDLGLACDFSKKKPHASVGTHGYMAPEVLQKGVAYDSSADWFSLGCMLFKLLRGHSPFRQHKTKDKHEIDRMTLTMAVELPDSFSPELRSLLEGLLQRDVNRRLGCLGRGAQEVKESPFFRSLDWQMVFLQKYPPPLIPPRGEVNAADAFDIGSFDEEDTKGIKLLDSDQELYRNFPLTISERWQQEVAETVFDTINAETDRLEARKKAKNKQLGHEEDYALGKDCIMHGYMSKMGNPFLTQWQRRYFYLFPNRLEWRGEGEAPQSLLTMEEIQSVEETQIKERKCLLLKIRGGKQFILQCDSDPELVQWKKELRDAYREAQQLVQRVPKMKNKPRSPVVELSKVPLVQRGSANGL
Chain of AP-2 complex subunit beta (Homo sapiens) (P63010 whole entry, looked up, the tested form may be a part, one chain of several): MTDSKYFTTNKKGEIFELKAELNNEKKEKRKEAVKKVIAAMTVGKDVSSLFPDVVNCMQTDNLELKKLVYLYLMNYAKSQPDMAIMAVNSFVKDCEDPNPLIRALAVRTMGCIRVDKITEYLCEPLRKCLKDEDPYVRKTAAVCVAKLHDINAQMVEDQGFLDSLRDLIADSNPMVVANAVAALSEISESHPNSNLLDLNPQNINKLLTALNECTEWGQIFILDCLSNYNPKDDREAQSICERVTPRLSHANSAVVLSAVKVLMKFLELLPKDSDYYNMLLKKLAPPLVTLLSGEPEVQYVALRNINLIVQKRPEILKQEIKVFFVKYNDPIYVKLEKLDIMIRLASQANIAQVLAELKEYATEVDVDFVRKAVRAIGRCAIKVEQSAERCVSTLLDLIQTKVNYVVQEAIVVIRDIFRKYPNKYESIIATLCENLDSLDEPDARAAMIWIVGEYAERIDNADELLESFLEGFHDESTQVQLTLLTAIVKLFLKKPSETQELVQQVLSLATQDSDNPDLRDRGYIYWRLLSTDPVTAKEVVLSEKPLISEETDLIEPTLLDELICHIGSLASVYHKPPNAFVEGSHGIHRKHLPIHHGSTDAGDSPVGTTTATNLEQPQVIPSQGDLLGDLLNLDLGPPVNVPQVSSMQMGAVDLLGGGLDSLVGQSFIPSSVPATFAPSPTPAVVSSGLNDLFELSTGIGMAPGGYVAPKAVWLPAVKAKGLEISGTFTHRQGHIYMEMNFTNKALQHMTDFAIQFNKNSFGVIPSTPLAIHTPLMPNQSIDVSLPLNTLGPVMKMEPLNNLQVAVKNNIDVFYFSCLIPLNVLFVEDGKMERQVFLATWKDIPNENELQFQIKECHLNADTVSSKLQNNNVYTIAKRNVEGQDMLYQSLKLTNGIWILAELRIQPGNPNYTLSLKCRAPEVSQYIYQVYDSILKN

As to `O=C(CN1C(=O)C2CCc3[nH]c4ccccc4c3C2C1=O)N1CCCC1` (stereo not given), the percent of DMSO control GFP in [1] is 89.1% (inactive). The GFP response vs DMSO in [2] is 121% (inactive); in [4] it was 78.1% (inactive). For the same compound, the percent response of DMSO control in [3] is 106% (inactive). Also, in [5], the GFP response, % of DMSO was 87.3% (inactive). Moreover, the double positive events in [6] turned out to be 48%. In test [6], the vesicle binding response was 72.2% (active). Also, the inhibition in [7] was 22.9% (inactive); in test [11], -3.8% (inactive); in [15] it was 9% (inactive). Also, the superoxide response (% of plate) in [8] was 95.1% (inactive). Further, the aptamer binding inhibition in test [9] is 3% (inactive). Moreover, the response in test [10] was -15.3% (inactive); in test [12] it was -4.07% (inactive). In addition, the binding (% of control) in test [13] is 103% (inactive). Besides, the efflux inhibition (fraction of control) in test [14] was 0.09 (inactive). For the same compound, the differentiation response in test [16] is 4.91% (inactive).
Consider `Cc1ccc2c(c1)c1c3n2CCCN(Cc2ccccc2)C3CCC1` (stereo not given), for which the percent of DMSO control GFP in [1] is 100% (inactive). Also, the values for the GFP response vs DMSO in [2] and in test [4] were 104% (inactive) and 103% (inactive), respectively. The percent response of DMSO control in test [3] was 105% (inactive). The GFP response, % of DMSO in test [5] is 92.5% (inactive). The double positive events in test [6] was 77.6%. Besides, in test [6], the vesicle binding response is 490% (inactive). The inhibition was -27.7% (inactive) in test [7], -2.35% (inactive) in test [11] and 6% (inactive) in [15]. In addition, the superoxide response (% of plate) in test [8] was 81.8% (inactive). The aptamer binding inhibition in [9] is 0% (inactive). The response in [10] was 14.8% (inactive); in test [12], -2.93% (inactive). Also, the binding (% of control) in [13] is 102% (inactive). Also, in [14], the efflux inhibition (fraction of control) is 0.33 (inactive). Also, in test [16], the differentiation response is 8.8% (inactive).
With `COc1ccc(NC(=O)C2OC3OC(C)(C)OC3C3OC(C)(C)OC23)cc1` (stereo not given), the percent of DMSO control GFP in test [1] was 98.9% (inactive). Also, the GFP response vs DMSO is 98.6% (inactive) in test [2] and 106% (inactive) in test [4]. For the same compound, in test [3], the percent response of DMSO control is 98.3% (inactive). The GFP response, % of DMSO in [5] is 119% (inactive). In addition, in test [6], the double positive events was 63.5%. Moreover, in [6], the vesicle binding response is 203% (inactive). For the same compound, the inhibition is 13.4% (inactive) in test [7], -12.6% (inactive) in [11] and 5% (inactive) in test [15]. The superoxide response (% of plate) in [8] was 103% (inactive). Further, the aptamer binding inhibition in [9] is 5% (inactive). Moreover, the results for the response in [10] and in test [12] were -8.79% (inactive) and 1.13% (inactive), respectively. In addition, the binding (% of control) in test [13] is 106% (inactive). Further, the efflux inhibition (fraction of control) in test [14] is -0.04 (inactive). The differentiation response in [16] was 0.92% (inactive).
Turning to `COc1cc(CNCCc2ccccc2F)ccc1OCC(=O)N1CCCCC1`, the percent of DMSO control GFP in [1] was 98.6% (inactive). For the same compound, the GFP response vs DMSO in test [2] is 104% (inactive); in test [4], 114% (inactive). For the same compound, in test [3], the percent response of DMSO control was 96.7% (inactive). In test [5], the GFP response, % of DMSO was 100% (inactive). Moreover, the double positive events in [6] amounted to 57.8%. The vesicle binding response in [6] was 196% (inactive). For the same compound, the results for the inhibition in test [7], in [11] and in [15] were -1.79% (inactive), 22.6% (inactive) and 2% (inactive), respectively. Moreover, the superoxide response (% of plate) in test [8] is 103% (inactive). Also, the aptamer binding inhibition in test [9] was -1% (inactive). Further, the results for the response in test [10] and in test [12] were -8.73% (inactive) and -3.26% (inactive), respectively. Further, the binding (% of control) in [13] was 98.2% (inactive). Moreover, the efflux inhibition (fraction of control) in test [14] is -0.35 (inactive). Besides, in [16], the differentiation response was 29.6% (inactive).
Turning to `CSCC[C@H](NC(=O)NC1CCCC1)C(=O)O`, in [1], the percent of DMSO control GFP was 89.8% (inactive). Further, the figures for the GFP response vs DMSO in test [2] and in test [4] were 113% (inactive) and 75.4% (inactive), respectively. In addition, the percent response of DMSO control in test [3] was 99.2% (inactive). The GFP response, % of DMSO in [5] was 89.6% (inactive). For the same compound, the double positive events in test [6] stood at 70.2%. Moreover, in test [6], the vesicle binding response was 233% (inactive). Moreover, the inhibition in test [7] was 8.4% (inactive); in test [11], -9.17% (inactive); in test [15], 13% (inactive). Moreover, the superoxide response (% of plate) in test [8] is 113% (inactive). Further, the aptamer binding inhibition in test [9] was 3% (inactive). Besides, the results for the response in test [10] and in [12] were -7.36% (inactive) and 1.23% (inactive), respectively. Besides, the binding (% of control) in test [13] is 101% (inactive). Also, the efflux inhibition (fraction of control) in [14] is 0.34 (inactive). Further, the differentiation response in [16] is 0.82% (inactive).
